According to PubChem BioAssay (NCATS):
“And” between values parts separate entries of the source, which are not always exact repeats. Equal entries are not always repeated. Records with an inconclusive call do not appear. The source made the active and inactive calls. The call rests on the fitted dose curve; in most records, active means well fitted inhibition curve with a large enough effect; inconclusive means small, poorly fitted or top-dose-only effect; inactive means flat fitted curve, though single readings scatter. Residues, ends and D or L forms follow the SMILES beside them. *: point of attachment. Cbz = O=C(OCc1ccccc1)*

Legend:
[1] = test system: CRL-7250; assay: Cytotoxic Profiling of Annotated Libraries Using Quantitative High-Throughput Screening (AID 1296008); conditions: Five cell lines viability, CellTiter-Glo ATP luminescence, 48-72 h; max response: hits give low values; further: potency means the concentration at half of the fitted maximal effect; on max response: on the % scale 0 is the no-effect control and ±100 the full control effect
Summary of the method: (§1)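 Compounds were pin-transferred onto cells and incubated 48 or 72 hr at 37 degree Celsius, 95% humidity. CellTiter-Glo was added, plates sat 10 min at room temperature, then ATP-coupled luminescence was imaged as the viability read-out.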

[2] = test system: HEK293; assay: as above; conditions: Five cell lines viability, CellTiter-Glo ATP luminescence, 48-72 h; max response: hits give low values
Summary of the method: as §1

[3] = test system: HaCat; assay: as above; conditions: Five cell lines viability, CellTiter-Glo ATP luminescence, 48-72 h; max response: hits give low values
Summary of the method: as §1

[4] = test system: KB-3-1; assay: as above; conditions: Five cell lines viability, CellTiter-Glo ATP luminescence, 48-72 h; max response: hits give low values
Summary of the method: as §1

[5] = test system: NIH3T3; assay: as above; conditions: Five cell lines viability, CellTiter-Glo ATP luminescence, 48-72 h; max response: hits give low values
Summary of the method: as §1

[6] = test system: MCC-13; assay: qHTS assay to identify novel small-molecules to repurpose for Merkel cell carcinoma treatment (AID 1296009); conditions: MCC and control cell lines, CellTiter-Glo viability, 72 h; series mostly up to 46 µM; further: potency means the concentration at half of the fitted maximal effect
Summary of the method: (§2)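 Cells exposed to NPC (8-point) and MIPE (11-point) compound dilutions for 72 hr at 37 degree celsius; viability read by CellTiter-Glo luminescence, normalized to no-cell and DMSO in-plate controls.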

[7] = test system: MCC-26; assay: as above; conditions: MCC and control cell lines, CellTiter-Glo viability, 72 h; series mostly up to 46 µM
Summary of the method: as §2

[8] = test system: P93_24; assay: qHTS profiling for inhibitors of Plasmodium falciparum proliferation (AID 504749);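 further: 0% = DMSO vehicle and full inhibition = artemisinin control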; conditions: P. falciparum in erythrocytes, SYBR Green DNA, 72 h; series mostly up to 28.7 µM
Summary of the method: (§3)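 P. falciparum-infected erythrocytes (0.3% parasitemia, 2.5% hematocrit final) were exposed to compounds for 72 h at 37 C in 5% CO2, then lysed with SYBR Green buffer overnight at room temperature; parasite DNA fluorescence was normalized to artemisinin and DMSO controls.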

[9] = test system: P94_40; assay: as above; conditions: P. falciparum in erythrocytes, SYBR Green DNA, 72 h; series mostly up to 28.7 µM
Summary of the method: as §3

[10] = test system: PAD; assay: as above; conditions: P. falciparum in erythrocytes, SYBR Green DNA, 72 h; series mostly up to 28.7 µM
Summary of the method: as §3

[11] = test system: PC15; assay: as above; conditions: P. falciparum in erythrocytes, SYBR Green DNA, 72 h; series mostly up to 28.7 µM
Summary of the method: as §3

[12] = test system: PC26; assay: as above; conditions: P. falciparum in erythrocytes, SYBR Green DNA, 72 h; series mostly up to 28.7 µM
Summary of the method: as §3

[13] = test system: PC49; assay: as above; conditions: P. falciparum in erythrocytes, SYBR Green DNA, 72 h; series mostly up to 28.7 µM
Summary of the method: as §3

[14] = test system: SC27B; assay: as above; conditions: P. falciparum in erythrocytes, SYBR Green DNA, 72 h; series mostly up to 28.7 µM
Summary of the method: as §3

[15] = test system: TAB109; assay: as above; conditions: P. falciparum in erythrocytes, SYBR Green DNA, 72 h; series mostly up to 28.7 µM
Summary of the method: as §3

[16] = test system: TAB113; assay: as above; conditions: P. falciparum in erythrocytes, SYBR Green DNA, 72 h; series mostly up to 28.7 µM
Summary of the method: as §3

[17] = test system: TAB165; assay: as above; conditions: P. falciparum in erythrocytes, SYBR Green DNA, 72 h; series mostly up to 28.7 µM
Summary of the method: as §3

[18] = test system: W2; assay: as above; conditions: P. falciparum in erythrocytes, SYBR Green DNA, 72 h; series mostly up to 28.7 µM
Summary of the method: as §3

[19] = test system: HACAT; assay: qHTS assay to identify novel small-molecules to repurpose for Merkel cell carcinoma treatment (AID 1296009); conditions: MCC and control cell lines, CellTiter-Glo viability, 72 h; at 44.8 µM (top of the series) unless noted; further: potency means the concentration at half of the fitted maximal effect
Summary of the method: as §2
Further: nearly all actives have a fitted effect of over 60% in size.

CC(C)C[C@H](NC(=O)CNC(=O)c1cc(Cl)ccc1Cl)B1OC(=O)CC(CC(=O)O)(C(=O)O)O1 (stereo partly drawn)
active: Potency [1] 1320 nM | Potency [2] 469 nM | Potency [3] 4180 nM | Potency [4] 1050 nM | Potency [5] 833 nM | Potency [6] 1180 nM | Potency [7] 590 nM

COC1=C(OC)C(=O)C(CC=C(C)CCC=C(C)CCC=C(C)CCC=C(C)CCC=C(C)CCC=C(C)CCC=C(C)CCC=C(C)CCC=C(C)CCC=C(C)C)=C(C)C1=O
inactive: outcome [1] | max response [2] -5.18% | max response [3] -8.05% | max response [4] -1.17% | max response [5] 4.96% | Potency [6] | Potency [7]

COc1cccc2c1C(=O)c1c(O)c3c(c(O)c1C2=O)C[C@@](O)(C(=O)CO)C[C@H]3O[C@H]1C[C@H](N)[C@H](O)[C@H](C)O1
active: Potency [1] 418 nM | Potency [2] 59 nM | Potency [3] 264 nM | Potency [4] 526 nM | Potency [6] 2640 nM | Potency [7] 2350 nM

CC(=O)O[C@@]12CO[C@H]1C[C@H](O)[C@@]1(C)C(=O)[C@H](O)C3=C(C)[C@@H](OC(=O)C(O)[C@@H](NC(=O)OC(C)(C)C)c4ccccc4)C[C@@](O)([C@@H](OC(=O)c4ccccc4)[C@@H]21)C3(C)C (stereo partly drawn)
inactive: max response [1] -64.7% | max response [2] -90.2% | max response [5] -88.1%
active: Potency [4] 52.6 nM

C=C1C(=O)O[C@H]2[C@@H]1CCC(C)=CCC[C@@]1(C)O[C@@H]21
active: Potency [1] 11800 nM | Potency [2] 4180 nM | Potency [3] 20900 nM | Potency [6] 16600 nM

CC(C)N1[N]C(=C2C=c3cc(O)ccc3=N2)c2c(N)ncnc21
active: Potency [1] 41.8 nM | Potency [2] 469 nM | Potency [3] 11800 nM | Potency [4] 1180 nM | Potency [5] 526 nM | Potency [7] 14800 nM

C[C@@H]1[C@H](C)CC[C@]2(C(=O)O)CC[C@]3(C)C(=CC[C@@H]4[C@@]5(C)C[C@@H](O)[C@H](O)[C@@](C)(CO)[C@H]5CC[C@]43C)[C@@H]12
inactive: max response [1] -10.9% | max response [2] -10.4% | max response [3] 2.03% | outcome [4] | outcome [5] | Potency [6] | Potency [7]

O=C(O)C[C@H](O)C[C@H](O)C=Cc1c(C2CC2)nc2ccccc2c1-c1ccc(F)cc1
active: Potency [1] 662 nM | Potency [2] 9350 nM | Potency [3] 4690 nM | Potency [5] 20900 nM | Potency [6] 5900 nM

Nc1ccn(C2CO[C@H](CO)O2)c(=O)n1 (stereo partly drawn)
inactive: max response [1] -10.6% | max response [2] -12.3% | max response [3] 1.07% | max response [4] 6.69% | max response [5] -8.89% | Potency [6] | Potency [7]

CCOC(=O)N1CCN([N+]([O-])=NOc2ccc([N+](=O)[O-])cc2C#N)CC1
active: Potency [1] 5260 nM | Potency [2] 3320 nM | Potency [4] 16600 nM | Potency [6] 2640 nM
inactive: max response [3] -20.9%

CC(C)C[C@@H](C=O)NC(=O)[C@H](CC(C)C)NC(=O)[C@H](CC(C)C)NC(=O)OCc1ccccc1 (Cbz-Leu-Leu-Leu-aldehyde)
active: Potency [1] 1660 nM | Potency [2] 1050 nM | Potency [3] 3320 nM | Potency [5] 2960 nM | Potency [6] 2640 nM | Potency [7] 2350 nM

CCc1nc(-c2cccc(C)c2)c(-c2ccnc(NC(=O)c3ccccc3)c2)s1
inactive: outcome [1] | max response [3] -12.8% and -8.84% | max response [4] -16.2% | Potency [6] | Potency [7]
active: Potency [2] 14800 nM

CO[C@@H]1[C@@H](O)[C@H](O)[C@@H](n2c3c(Cl)cccc3c3c4c(c5c6cccc(Cl)c6[nH]c5c32)C(=O)NC4=O)O[C@@H]1CO
active: Potency [1] 3720 nM | Potency [2] 662 nM | Potency [3] 3320 nM | Potency [4] 2960 nM | Potency [5] 1660 nM | Potency [7] 1180 nM

OCC(O)C(O)C(O)CO (stereo not drawn)
inactive: Potency [8] | Potency [9] | Potency [10] | Potency [11] | Potency [12] | Potency [13] | Potency [14] | Potency [15] | Potency [16] | Potency [17] | Potency [18] | max response [1] -10.5% | max response [2] -3.06% | max response [3] -1.15% | max response [4] -4.24% | max response [5] 2.68% | Potency [6] | Potency [7]

COc1cc([C@@H]2c3cc4c(cc3[C@@H](O[C@@H]3O[C@@H]5CO[C@@H](c6cccs6)O[C@@H]5[C@H](O)[C@@H]3O)[C@H]3COC(=O)[C@H]23)OCO4)cc(OC)c1O
active: Potency [1] 16600 nM | Potency [2] 148 nM | Potency [3] 590 nM | Potency [4] 743 nM | Potency [5] 132 nM | Potency [6] 1660 nM | Potency [7] 2350 nM

CCCNS(=O)(=O)Nc1ncnc(OCCOc2ncc(Br)cn2)c1-c1ccc(Br)cc1
inactive: max response [1] -8.99% | outcome [3] | outcome [4] | max response [5] -4.31% | outcome [19] | Potency [6] | Potency [7]
